# Assay results: PubChem BioAssay
# Calls of active or inactive are those of the source.
# Assays:
# [1] = tested on: Human papillomavirus type 1a protein E7 (residues 44-93); assay: HPV1a E7 fragment binders on microarrays, primary screen, biochemical, small-molecule microarray, residues 44-93, 635 nm fluorescence (AID 1108); conditions: small-molecule microarray binding, fluorescence 635 nm; higher = more signal;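 also: E7 fragment applied at 1 µg/mL in TBST for 1 h at 4 C; score combines spot fluorescence with its signal to noise ratio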
# [2] = modulators of HCV replicon luciferase signal, primary screen, HCV replication inhibitor project, Huh7 cells, luciferase reporter (AID 1109); conditions: 48 h, higher = more signal;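 also: huh7 hepatoma cells harbouring a luciferase neomycin HCV replicon reporter; luciferase luminescence as measure of HCV replicon replication; test concentration not given here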
# [3] = biological target: Left-right determination factor 2 (Homo sapiens) (UniProt O00292); assay: LEFTY2 binders on small-molecule microarrays, primary screen, biochemical, small-molecule microarray, 635 nm fluorescence scan (AID 1110); conditions: LEFTY2 binding, higher = more signal
# [4] = biological target: Calmodulin-1 (Homo sapiens) (UniProt P0DP23); assay: CALM1 binders on microarrays, EGTA buffer, profiling panel, biochemical, small-molecule microarray, Cy5-labelled CALM1 (AID 1111); conditions: Cy5-CALM1 binding fluorescence, higher = more signal;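 also: labelled calmodulin applied in Tris saline Tween buffer holding calcium plus EGTA and DTT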
# [5] = biological target: Calmodulin-1 (Homo sapiens) (UniProt P0DP23); assay: calcium-bound CALM1 binders on microarrays, profiling panel, artefact control for SMM control-protein annotation, biochemical, small-molecule microarray, Cy5-labelled CALM1, plus calcium (AID 1112); conditions: Cy5-CALM1 binding fluorescence, higher = more signal;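 also: score merges spot fluorescence with signal to noise from triplicate slides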
# [6] = small-molecule microarray binders of probe aWnt5a, primary screen, biochemical, biotinylated probe, 635/667 nm fluorescence (AID 1113); conditions: higher = more signal;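 also: score merges 667 nm fluorescence intensity with signal-to-noise per printed feature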
# [7] = small-molecule microarray binders of probe aShh, primary screen, biochemical, biotinylated probe, 635/667 nm fluorescence (AID 1114); conditions: higher = more signal;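 also: probe is biotin-labelled aShh protein from a stem cell growth factor screen; measures binding of labelled protein to compounds printed on the slide; score merges feature fluorescence at 667 nm with signal-to-noise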
# [8] = small-molecule microarray binders of probe aNog, primary screen, biochemical, biotinylated probe, 635/667 nm fluorescence (AID 1115); conditions: higher = more signal;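 also: probe is biotinylated aNog protein used at 0.15 µg/mL for 1 h at 4 C; z-score combines 667 nm fluorescence of each spot with its signal to noise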
# [9] = biological target: Torsin-1A-interacting protein 1 (Homo sapiens) (UniProt Q5JTV8); assay: LAP1 binders from COS7 cell lysate, primary screen, small-molecule microarray, 635/667 nm fluorescence (AID 1116); conditions: COS7-hLAP1 lysate binding, 635 nm fluorescence, higher = more signal
# [10] = biological target: Alpha-bungarotoxin (Bungarus multicinctus) (UniProt P60615); assay: alpha-bungarotoxin binders on microarray, profiling panel, artefact control for SMM control protein annotation, biochemical, small-molecule microarray, Alexa647 label, 635/667 nm fluorescence (AID 1117); conditions: alpha-BTX-A647 binding fluorescence, higher = more signal
# Albumin (Bos taurus) = Albumin (Bos taurus) (UniProt P02769); assay: bovine serum albumin binders on microarray, profiling panel, artefact control for SMM control protein annotation, biochemical, small-molecule microarray, Alexa647 label, 635/667 nm fluorescence (AID 1118); conditions: BSA-A647 binding, fluorescence 635 nm, higher = more signal;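 also: score merges 667 nm emission intensity and signal-to-noise per printed compound spot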
# [11] = small-molecule microarray binders of probe aXIP, primary screen, biochemical, NeuroSMM set, 635/667 nm fluorescence (AID 1119); conditions: higher = more signal, called active from +8 up or from −8 down;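 also: probe is the protein aXip251-270 applied at 1 µg/mL to compound-printed slides; binding of probe to printed compounds measured as 667 nm fluorescence plus signal to noise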
# [12] = small-molecule binders of probe aNOTCH3, primary screen, biochemical, small-molecule microarray, 635/667 nm fluorescence (AID 1120); conditions: higher = more signal;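 also: probe is a biotin-tagged antibody raised against NOTCH3 rather than NOTCH3 protein; score merges spot fluorescence near 667 nm with spot signal to noise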
# [13] = small-molecule binders of probe aNOTCH2, primary screen, biochemical, small-molecule microarray, 635/667 nm fluorescence (AID 1121); conditions: higher = more signal;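 also: score merges feature fluorescence read at 667 nm with its signal to noise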
# [14] = biological target: Carbonic anhydrase 2 (Homo sapiens) (UniProt P00918); assay: CAII small-molecule binders, profiling panel, biochemical, small-molecule microarray, Alexa647-labelled CAII (AID 1122); conditions: CAII-A647 binding fluorescence, higher = more signal
# [15] = COS7 lysate on small-molecule microarray, probe aHis, 635 nm (AID 1123); conditions: COS7 cell lysate, fluorescence, higher = more signal;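 also: z-score combines 667nm fluorescence intensity with signal-to-noise per printed compound spot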
# [16] = compound binding in COS7 lysate, probe aLAP1, primary screen, cell lysate, small-molecule microarray (AID 1124); conditions: probe aLAP1, fluorescence, higher = more signal;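 also: lysate comes from COS7 cells expressing LAP1 and is applied at 0.3 µg/mL; score merges spot fluorescence near 667 nm with signal-to-noise over triplicate slides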
# Sam68 (KHDRBS1) = assay: Sam68 small-molecule binders, primary screen, biochemical, small-molecule microarray, 635 nm fluorescence (AID 1125); conditions: small-molecule microarray binding, higher = more signal;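 also: score merges 667 nm channel intensity with signal to noise over triplicate slides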
# [17] = tested on: Chordin-like protein 2 (CHRDL2); assay: CHRDL2 small-molecule binders, primary screen, biochemical, small-molecule microarray, 635 nm fluorescence (AID 1126); conditions: small-molecule microarray binding, fluorescence 635 nm; higher = more signal;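 also: printed compound slides probed with Chrdl2 protein at 4 µg/mL for 1 h at 4 C; score merges 667 nm emission intensity with signal to noise over three replicate slides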
# [18] = biological target: Concanavalin-A (Canavalia ensiformis) (UniProt P02866); assay: ConA small-molecule binders, primary screen, artefact control for SMM control protein annotation, biochemical, small-molecule microarray, Alexa647 label, 635 nm (AID 1127); conditions: ConA-A647 binding fluorescence, higher = more signal;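 also: z combines 667 nm emission intensity with signal-to-noise across three replicate slides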
# Sequence of Concanavalin-A (Canavalia ensiformis) (P02866 whole entry, looked up): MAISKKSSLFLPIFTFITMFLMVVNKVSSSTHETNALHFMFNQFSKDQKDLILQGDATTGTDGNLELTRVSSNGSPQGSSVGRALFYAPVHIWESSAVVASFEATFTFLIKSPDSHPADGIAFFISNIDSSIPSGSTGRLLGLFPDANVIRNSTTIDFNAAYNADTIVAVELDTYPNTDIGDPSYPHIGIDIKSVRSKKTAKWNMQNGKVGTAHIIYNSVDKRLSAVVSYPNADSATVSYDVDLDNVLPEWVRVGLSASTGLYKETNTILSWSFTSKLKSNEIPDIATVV
# Sequence of Torsin-1A-interacting protein 1 (Homo sapiens) (Q5JTV8 whole entry, looked up): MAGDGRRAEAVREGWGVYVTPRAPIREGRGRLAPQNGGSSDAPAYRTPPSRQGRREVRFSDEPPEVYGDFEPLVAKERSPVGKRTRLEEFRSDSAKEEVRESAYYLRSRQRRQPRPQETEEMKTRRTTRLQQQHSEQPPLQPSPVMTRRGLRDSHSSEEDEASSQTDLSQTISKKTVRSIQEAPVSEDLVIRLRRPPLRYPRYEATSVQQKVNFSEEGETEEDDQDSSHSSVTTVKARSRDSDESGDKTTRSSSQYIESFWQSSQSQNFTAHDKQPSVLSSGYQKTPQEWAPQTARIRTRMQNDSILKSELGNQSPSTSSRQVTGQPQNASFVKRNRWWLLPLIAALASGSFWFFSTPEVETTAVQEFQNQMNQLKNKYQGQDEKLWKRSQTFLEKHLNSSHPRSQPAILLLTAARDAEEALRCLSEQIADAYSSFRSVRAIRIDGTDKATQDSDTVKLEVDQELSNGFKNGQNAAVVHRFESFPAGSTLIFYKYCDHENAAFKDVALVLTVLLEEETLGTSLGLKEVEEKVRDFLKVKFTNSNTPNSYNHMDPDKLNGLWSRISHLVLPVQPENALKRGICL
# Sequence of Left-right determination factor 2 (Homo sapiens) (O00292 whole entry, looked up): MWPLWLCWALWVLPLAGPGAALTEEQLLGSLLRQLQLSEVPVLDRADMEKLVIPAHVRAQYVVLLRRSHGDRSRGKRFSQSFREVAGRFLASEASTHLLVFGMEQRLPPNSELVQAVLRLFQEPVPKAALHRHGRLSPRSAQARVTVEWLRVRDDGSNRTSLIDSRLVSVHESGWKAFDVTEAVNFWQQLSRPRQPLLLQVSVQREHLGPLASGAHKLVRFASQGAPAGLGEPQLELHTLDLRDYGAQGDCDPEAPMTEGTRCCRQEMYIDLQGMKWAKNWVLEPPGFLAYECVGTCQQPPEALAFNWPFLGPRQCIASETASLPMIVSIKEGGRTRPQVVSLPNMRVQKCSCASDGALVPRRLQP
# Sequence of Alpha-bungarotoxin (Bungarus multicinctus) (P60615 whole entry, looked up): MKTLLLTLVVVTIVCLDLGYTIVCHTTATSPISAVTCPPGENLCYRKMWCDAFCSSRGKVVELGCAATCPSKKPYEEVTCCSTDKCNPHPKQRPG
# Sequence of Albumin (Bos taurus) (P02769 whole entry, looked up): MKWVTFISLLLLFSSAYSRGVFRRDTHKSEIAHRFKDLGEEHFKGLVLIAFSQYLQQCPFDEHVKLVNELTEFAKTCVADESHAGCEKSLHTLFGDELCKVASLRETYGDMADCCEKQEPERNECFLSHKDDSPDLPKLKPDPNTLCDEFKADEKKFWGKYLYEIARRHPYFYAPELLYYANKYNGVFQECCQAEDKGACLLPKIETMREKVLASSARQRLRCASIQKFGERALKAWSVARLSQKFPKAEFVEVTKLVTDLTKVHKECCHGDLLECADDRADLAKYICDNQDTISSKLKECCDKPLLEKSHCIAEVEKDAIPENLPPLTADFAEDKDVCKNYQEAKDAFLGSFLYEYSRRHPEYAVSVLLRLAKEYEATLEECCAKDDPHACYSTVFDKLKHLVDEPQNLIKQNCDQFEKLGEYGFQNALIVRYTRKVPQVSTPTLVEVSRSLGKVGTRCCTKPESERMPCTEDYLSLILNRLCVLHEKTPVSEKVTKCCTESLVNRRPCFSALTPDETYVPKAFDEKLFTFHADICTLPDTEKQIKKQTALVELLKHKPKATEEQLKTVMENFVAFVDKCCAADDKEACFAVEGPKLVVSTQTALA
Structure (SMILES),composite z-score [1],z-score [2],composite z-score [3],composite z-score [4],composite z-score [5],composite z-score [6],composite z-score [7],composite z-score [8],composite z-score [9],composite z-score [10],composite z-score (Albumin (Bos taurus)),composite Z-score [11],composite z-score [12],composite z-score [13],composite z-score [14],composite z-score [15],composite z-score [16],composite z-score (Sam68 (KHDRBS1)),composite z-score [17],composite z-score [18]
CCCC=C(CCC)[C@@H](NC(=O)C(C)(C)C)c1ccc(C(=O)OC)cc1,1.32,-1.01,-0.494,1.72,1.43,0.191,0.572,1.98,0.321,1.5,0.991,0.29 (inactive),0.25,0.0199,0.441,2.76,0.103,0.622,-0.91,0.869
CCCC#C[Si](O[C@H](CC)c1cn([C@H](C)c2ccccc2)nn1)(C(C)C)C(C)C,0.691,-0.133,0.3,-0.155,-0.157,-0.124,0.275,0.341,1.54,0.709,0.468,0.381 (inactive),-0.112,-0.0317,0.26,0.47,-0.0249,0.702,0.169,0.488
COc1ccc([Si](C)(C)[C@@H]2[C@@H](CC(=O)N3CCC[C@H]3CO)O[C@]3(C(=O)N(Cc4cccc(N5C(=O)COc6ccccc65)c4)c4ccccc43)[C@H]2C)cc1,1.35,-4.2,0.486,1.49,0.343,0.0215,0.131,-0.368,1.41,0.678,0.577,0.254 (inactive),-0.0821,-0.167,0.462,0.664,0.271,1.3,0.291,1.12
COc1cc2c(cc1O)C=[N+](Cc1sc3ccccc3c1Cl)CC2,-0.429,-1.57,0.324,-0.0659,0.0401,-0.0403,-0.0626,0.162,0.25,0.252,0.606,0.0375 (inactive),-0.0546,-0.0658,0.742,0.491,0.361,-0.291,0.496,0.968
COC(=O)[C@@]1(Cc2ccc(OC)cc2)[C@H]2c3cc(C(=O)N4CCCC4)n(CCO)c3C[C@H]2CN1C(=O)c1ccccc1,1.1,-0.474,-0.352,0.841,0.173,0.433,0.305,1.85,1.47,0.365,0.245,-0.423 (inactive),0.302,0.0918,0.847,2.46,0.57,0.827,-0.0307,0.716
Cc1ccc(S[C@]2(C(=O)NCc3ccccc3)CC(=O)N(C3CCCCC3)[C@@H]2c2ccc(CO)cc2I)cc1,1.23,-2.75,-0.364,0.699,-0.267,0.205,-0.0324,-0.18,0.759,0.604,0.0863,-0.0202 (inactive),0.0301,-0.133,0.459,2.13,0.658,1.23,0.338,1.14
C[C@@H]1NC(=O)[C@@H](Cc2ccccc2)NC(=O)[C@@]23C(=O)N[C@@H](Cc4ccccc4)C2[C@H](C)[C@@]2(C)O[C@H]2C3/C=C/C/C=C\CNC1=O (stereo not given in full),0.739,-0.857,-0.22,-0.744,-1.16,-0.222,-0.0471,-0.281,-0.0991,-0.537,0.324,-0.888 (inactive),-0.277,-0.125,0.493,1.05,0.074,0.126,-0.153,-0.447
CCCC[C@@H]1C[C@H]1[C@@H](NC(=O)c1cccs1)c1ccccc1C(F)(F)F,1.39,0.758,-0.363,1.72,0.763,-0.001,0.663,1.52,0.582,0.881,0.485,-0.147 (inactive),0.265,0.0117,0.431,2.62,0.588,1.27,-0.319,1.08
CCCCCN1CC=CC23O[C@@H]4/C=C\CCC(C)OC(=O)C4[C@H]2C(=O)N(C(CO)C(C)C)[C@@H]3C1=O (stereo not given in full),-0.333,-1.64,-0.214,-0.983,-0.876,-0.172,-0.469,-0.463,0.163,0.0325,0.157,0.141 (inactive),-0.247,-0.182,0.824,0.337,0.57,0.132,-0.461,0.192
COCCOC(=O)N1C(=O)[C@@]2(c3cc(C#CCCO)ccc31)[C@H](C(=O)Nc1nc3ccccc3s1)[C@H]1C(=O)O[C@H](c3ccccc3)[C@H](c3ccccc3)N1[C@@H]2c1ccc(O)cc1,1.16,-1.65,1.09,0.999,-0.237,-0.0445,0.191,0.566,0.549,1.6,-0.767,0.326 (inactive),0.177,0.0687,0.473,2.08,0.799,1.31,0.791,1.17
COC(=O)c1c(CC[C@@H](CO)NC(=O)N2CCC[C@H]2Cn2cc(C3(O)CCCCC3)nn2)oc(C(C)=O)c1C(=O)OC,1.33,-0.172,0.562,0.624,-0.712,-0.275,-0.0709,0.189,0.416,0.966,0.844,0.506 (inactive),-0.0328,-0.0795,0.707,1.44,0.473,1.28,1.09,1.04
